ST2 IL33 inh: inhibitors of human ST2 (IL1RL1) binding to IL-33; AlphaLISA ST2-Fc/biotin-IL-33 interaction, 1 h; inhibition, % for hits at 17 µM; 78,000 compounds, 2.3% hits; AID 1259354; in the data active means inhibition above about 30%
Target sequence (Q01638 whole entry, looked up): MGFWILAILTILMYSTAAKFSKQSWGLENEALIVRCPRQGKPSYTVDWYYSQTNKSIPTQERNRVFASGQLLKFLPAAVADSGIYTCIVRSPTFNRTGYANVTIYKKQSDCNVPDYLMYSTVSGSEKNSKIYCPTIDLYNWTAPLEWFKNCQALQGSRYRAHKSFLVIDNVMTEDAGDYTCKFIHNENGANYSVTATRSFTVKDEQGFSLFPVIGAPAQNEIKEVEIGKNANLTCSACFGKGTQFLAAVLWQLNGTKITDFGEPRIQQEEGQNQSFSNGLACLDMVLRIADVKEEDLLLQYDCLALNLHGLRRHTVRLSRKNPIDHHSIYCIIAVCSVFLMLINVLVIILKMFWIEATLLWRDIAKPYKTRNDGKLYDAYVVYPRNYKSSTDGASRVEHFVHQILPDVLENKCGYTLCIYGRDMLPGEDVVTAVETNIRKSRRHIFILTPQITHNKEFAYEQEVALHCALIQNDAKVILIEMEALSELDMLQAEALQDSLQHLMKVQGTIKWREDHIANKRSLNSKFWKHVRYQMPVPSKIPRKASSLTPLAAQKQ
Starred values were filed as active, the others as inactive; i = inactive; ! = not confirmed by another sample. This is one part of a sample in which hits are shown more often than they occur.

SMILES	ST2 IL33 inh
CC1=C(C(=O)Nc2ccc(C)cc2C)C(c2cccnc2)n2nnnc2N1 (configuration not stated)	i
O=C(NCc1ccccc1)NS(=O)(=O)c1ccccc1Cl	i
Cn1c2nc3ccc(Br)cc3c-2nc2ccccc21	37%*
CN(C)/C=C/C=C/C=C1\CCC/C(=C\C=C\N(C)C)C1=O	63%*
Cc1ccc(NC(=O)CCC(=O)O)c(C)c1	i
Nc1nnc(SCc2cccc(I)c2)s1	i
Cc1nc(N2CCOCC2)c2c(C)c(C(=O)N3CCC(C)CC3)sc2n1	i
CC1(C)OC(=O)C(=CNc2ccc(C(=O)O)cc2)C(=O)O1	i
CC1=N/C(=C\c2ccc(OC(F)F)cc2)C(=O)O1	i
CC(=O)N(CN1C(=O)c2ccccc2C1=O)c1cc(C)ccc1C	i
Cc1ccc(NC(=O)c2c([N+](=O)[O-])cnn2C)c(C)c1	i
NNc1ncc(Cl)cc1Cl	i
CC1(C)[C@@H]2CC[C@]1(CS(=O)(=O)Nc1ccc(F)cc1)C(=O)C2	i
COC(=O)c1c(NC(=O)c2ccc(F)cc2)sc2c1CCN(C(C)C)C2	i
COc1ccc(CNc2ccccc2C(=O)O)cc1	i
O=C(CN1CCCCCC1)N1CCCCC1c1cccnc1 (configuration not stated)	i
Oc1cccc(-c2nccc3ccccc23)c1	i
Cc1ccc(N=Cc2cc(C)cc([N+](=O)[O-])c2O)c(Cl)c1	30%*
Cc1ccc(C)c(-c2csc(NC(=O)CN3C(=O)CCC3=O)n2)c1	i
Cc1ccc(/C=C(\C#N)c2nc(-c3ccc(C)cc3)cs2)cc1	54%*
CC1=NN(c2ccc(F)cc2)C(=O)/C1=C/c1ccc(N(C)C)cc1	i
O=[N+]([O-])c1c(Nc2ccccc2)sc2ccccc12	37%*
O=C1N(Cc2cccc(Cl)c2)C[C@@H]2C[C@@H](c3ccc4nsnc4c3)N3CCC[C@@]123	40%*
CC(C)N=C(NS(=O)(=O)c1cccs1)c1ccccc1	i
CCC(=O)N1CCc2cc(Br)cc(S(=O)(=O)NC3CCCCC3C)c21 (configuration not stated)	i
SMILES	ST2 IL33 inh
O=C(c1ccc(O)cc1)c1c(O)cc(O)c([C@@H]2O[C@H](CO)[C@@H](O)[C@H](O)[C@H]2O)c1O	i
Cc1ccc(C)c(OCc2cc(C(=O)NCc3nnc4n3CCC4)no2)c1	i
CCOc1ccc(OCC)c(NS(=O)(=O)c2ccc3c(c2)CC(C)N3C(=O)CC)c1 (configuration not stated)	i
Cc1ccc(C(=O)/C=C(\c2ccccc2)N2CCCCC2)cc1	30%*
COc1ccc(C(=O)NCCNc2ccc([N+](=O)[O-])cc2)cc1Cl	i
O=S(=O)(c1ccc2ccccc2c1)N1CCOC2(CNCCOC2)C1 (configuration not stated)	i
Cc1ccc(-n2ncc3c(NCc4ccccc4)ncnc32)c(C)c1	i
Cc1ccc2[nH]c3c(c2c1)CCC1C3=NNC1c1ccco1 (configuration not stated)	37%*
Cc1cc2nc(Cc3cccc(F)c3)c(=O)n(C)c2cc1C	i
Cn1c(SCc2c(Cl)cccc2[N+](=O)[O-])nnc1-c1ccccc1	i
CC(C)COc1ccc2c(c1)c1c3c(nccn32)CCC1	38%*
CC(C)(C)C1CCC2(CC1)SCC(=O)N2c1ccc(Cl)cc1 (configuration not stated)	36%*
COc1cccc(CC(=O)NCc2cnn3ccccc23)c1	33%*
COc1ccc(Nc2ncnc3c2cnn3-c2ccc(Cl)cc2)cc1Cl	i
CCN1CCN(C(=O)CCC2CCN(C(=O)c3snnc3C)CC2)CC1	i
CC1(C2CCC(=O)O2)CC(=O)c2c(O)cc(CO)cc2O1 (configuration not stated)	30%*
CCNc1ncc(C(=O)N2CCCC3(C=Cc4ccccc4O3)CC2)cn1 (configuration not stated)	i
COc1ccc(CC(=O)Nc2ccccc2OC)cc1	i
COc1ccc(OCCN(C)Cc2ccccc2)cc1	i
Cc1cccc(C(=O)Nc2cccc(OCc3cc(=O)n4ccc(C)cc4n3)c2)c1	i
COc1cccc(/C=c2\sc3nnc(-c4ccc(C)cc4)n3c2=O)c1	i
O=S(=O)(Cc1noc([C@@H]2C[C@@H](O)CN2CC2CC2)n1)c1ccc(F)cc1	i
N=C1S/C(=C\c2ccc(-c3ccc([N+](=O)[O-])cc3)o2)C(=O)N1c1nccs1	34%*
Cc1cc(NC(=O)Cc2c(C(=O)O)[nH]c3ccccc23)no1	i
O=C(c1ccccc1-c1ccccc1)N1C[C@@H]2[C@H](C1)[C@H]1CC[C@@H]2O1	i
SMILES	ST2 IL33 inh
COc1ccc(N=Cc2cc(Br)cc(Cl)c2O)cc1	i
CCN1CCN(C(=O)c2cn(CC)c(=O)c3cc(OC)c(OC)cc23)CC1	i
COCCNC(=O)CN1C(=O)/C(=C\c2cccc(Cl)c2)Sc2ccccc21	i
Cc1ccc(NC(=O)C(C)n2nc([N+](=O)[O-])c(Br)c2C)cc1C (configuration not stated)	i
O=C(NCCSc1ccccc1)c1ccc(C2SCC(=O)N2Cc2ccccc2)cc1 (configuration not stated)	i
COCC1(C(=O)NCc2ccc(CN)cc2)CCC1	i
COC(=O)c1c(C)oc2cc(Br)c(OC(=O)C(C)C)cc12	i
CN(CC(=O)Nc1ccc(F)c(F)c1)S(=O)(=O)c1ccc2c(c1)CCC(=O)N2	i
COc1ccccc1N1C(=N)S/C(=C/c2ccc(Br)c([N+](=O)[O-])c2)C1=O	i
COCc1nc(NCc2cc(CC(C)C)no2)c2cnn(C)c2n1	i
Cc1cccc(-n2ncc3c(N4CCN(c5ccccc5F)CC4)ncnc32)c1	i
O=C(CN1CCN(Cc2ccc(F)cc2Cl)S1(=O)=O)Nc1ccc(F)cc1F	i
CCN(CC)C(=O)[C@@H](C)C1CC[C@@]2(C)CC[C@H](NC(=O)c3ccncc3)[C@@H](C)[C@@H]2[C@H]1O (some centres not stated)	49%*
COc1cc(NCCCc2nnc3ccccn23)ncn1	i
COC(=O)C1C(=O)C2=C(CC1C)NC(C)=C(C(=O)OC(C)C)C2c1ccccc1Br (configuration not stated)	i
O=C(OC1CCCCC1)c1cc2cc(Br)ccc2oc1=O	i
O=c1oc2ccccc2c(O)c1C=Nc1cccc(C(F)(F)F)c1	i
Cc1cccc2oc(-c3cccc(N=Cc4cc([N+](=O)[O-])ccc4O)c3)nc12	i
COc1cc(/C=C2\C(=O)N(c3ccc(Cl)c(C(=O)O)c3)N=C2C)cc([N+](=O)[O-])c1O	80%*
O=C(Nc1ccc2nc(-c3ccco3)c(-c3ccco3)nc2c1)N1CCSCC1	30%*
O=C(C1CC1)N1CCc2cc(S(=O)(=O)Nc3ccc(Cl)cc3F)ccc21	i
C=C(C)CN(CC)Cc1cc(OC)c(OC)c(OC)c1	i
C[C@@H]1O[C@@H](O[C@@H]2[C@@H](O)[C@H](OCCc3ccc(O)c(O)c3)O[C@H](CO[C@@H]3OC[C@](O)(CO)[C@H]3O)[C@H]2OC(=O)/C=C/c2ccc(O)c(O)c2)[C@H](O)[C@H](O)[C@H]1O	i
O=C1NC(=Nc2ccccc2Cl)S/C1=C/c1cccnc1	i
O=C(CN1C(=O)COCC1=O)NCC1CCN(C2CCCC2)C1 (configuration not stated)	i
Brc1ccccc1CN1CCN(c2ncccn2)CC1	i

Source: PubChem BioAssay
